Structures can show the parent of a compound that is named as a salt. ± gives the uncertainty stated by the source.

This test concerns NCC-MFS5-C1. Nature of the test: cell viability relative to DMSO control; higher = less growth inhibition. The settings on record: 10 µM; treatment time: 3 days. How it is done:
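NCC-MFS5-C1 myxofibrosarcoma cells (1x10^4 per well, 384-well) were treated on day 2 with 10 µM of each drug. On day 5, viability was read by CCK-8 absorbance at 450 nm and normalised to the DMSO control (%), n = 2.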
In general, cell viability refers to a read-out of living cells in per cent, often relative to untreated cells. Turning to `CC(=O)OC12COC1CC(O)C1(C)C(=O)C(O)C3=C(C)C(O)CC(O)(C(OC(=O)c4ccccc4)C21)C3(C)C` (configuration not stated) [10-Deacetylbaccatin-III], the cell viability amounted to 86.6 ± 0.96%.

For the compound `CC[C@@]1(O)C(=O)OCc2c1cc1n(c2=O)Cc2cc3ccccc3nc2-1` [Camptothecin], the cell viability turned out to be 52.5 ± 6.1%.

Regarding `Cc1c(N)nc(C(CC(N)=O)NCC(N)C(N)=O)nc1C(=O)NC(C(=O)NC(C)C(O)C(C)C(=O)NC(C(=O)NCCc1nc(-c2nc(C(=O)NCCC[S+](C)C)cs2)cs1)C(C)O)C(O[C@@H]1O[C@@H](CO)[C@@H](O)[C@H](O)[C@@H]1O[C@H]1O[C@H](CO)[C@@H](O)[C@H](OC(N)=O)[C@@H]1O)c1cnc[nH]1` (some centres not stated) [Bleomycin Sulfate], the cell viability is 78.3 ± 12%.

Turning to `C=CCN1CC[C@]23c4c5ccc(O)c4O[C@H]2C(=O)CC[C@@]3(O)[C@H]1C5` [Naloxone HCl], the cell viability amounted to 72.1 ± 2.9%.

For the compound `C=C1C[C@@H]2[C@H](CC[C@]3(C)C(=O)CC[C@@H]23)[C@@]2(C)C=CC(=O)C=C12` [Exemestane], the cell viability amounted to 100 ± 4.3%.

On to `NCCCNCCSP(=O)(O)O` [Amifostine], for which the cell viability is 103 ± 3%.

For the compound `C/C=C(\C)C(=O)N[C@@H](c1ccccc1)[C@@H](O)C(=O)O[C@H]1C[C@@]2(O)[C@@H](OC(=O)c3ccccc3)[C@@H]3[C@]4(OC(C)=O)CO[C@@H]4C[C@H](O)[C@@]3(C)C(=O)[C@H](OC(C)=O)C(=C1C)C2(C)C` [Cephalomannine], the cell viability is 50.2 ± 8.7%.

On to `N.N.[Cl][Pt][Cl]` [Cisplatin], for which the cell viability stood at 79.1 ± 4.2%.

As to `O=P1(NCCCl)OCCCN1CCCl` (configuration not stated) [Ifosfamide], the cell viability turned out to be 79.9 ± 6.8%.

As to `Cn1c(CCCC(=O)O)nc2cc(N(CCCl)CCCl)ccc21` [Bendamustine HCl], the cell viability came to 66.3 ± 8.2%.

Turning to `O=P1(N(CCCl)CCCl)NCCCO1` (configuration not stated) [Cyclophosphamide Monohydrate], the cell viability is 85.6 ± 2.8%.

For `O=C(O)CCCc1ccc(N(CCCl)CCCl)cc1` [Chloroambucil], the cell viability was found to be 99.4 ± 29%.
